WRN inhibitor: inhibitors of human WRN helicase; Q14191; WRN helicase unwinding, fluorescent forked duplex, kinetic; Potency, µM (titrated, usually from 114 µM), hits mostly inhibitors; 360,000 tested, 0.46% active; AID 651768; further: nearly all actives have a fitted effect of over 55% in size
Target sequence (Q14191 whole entry, looked up): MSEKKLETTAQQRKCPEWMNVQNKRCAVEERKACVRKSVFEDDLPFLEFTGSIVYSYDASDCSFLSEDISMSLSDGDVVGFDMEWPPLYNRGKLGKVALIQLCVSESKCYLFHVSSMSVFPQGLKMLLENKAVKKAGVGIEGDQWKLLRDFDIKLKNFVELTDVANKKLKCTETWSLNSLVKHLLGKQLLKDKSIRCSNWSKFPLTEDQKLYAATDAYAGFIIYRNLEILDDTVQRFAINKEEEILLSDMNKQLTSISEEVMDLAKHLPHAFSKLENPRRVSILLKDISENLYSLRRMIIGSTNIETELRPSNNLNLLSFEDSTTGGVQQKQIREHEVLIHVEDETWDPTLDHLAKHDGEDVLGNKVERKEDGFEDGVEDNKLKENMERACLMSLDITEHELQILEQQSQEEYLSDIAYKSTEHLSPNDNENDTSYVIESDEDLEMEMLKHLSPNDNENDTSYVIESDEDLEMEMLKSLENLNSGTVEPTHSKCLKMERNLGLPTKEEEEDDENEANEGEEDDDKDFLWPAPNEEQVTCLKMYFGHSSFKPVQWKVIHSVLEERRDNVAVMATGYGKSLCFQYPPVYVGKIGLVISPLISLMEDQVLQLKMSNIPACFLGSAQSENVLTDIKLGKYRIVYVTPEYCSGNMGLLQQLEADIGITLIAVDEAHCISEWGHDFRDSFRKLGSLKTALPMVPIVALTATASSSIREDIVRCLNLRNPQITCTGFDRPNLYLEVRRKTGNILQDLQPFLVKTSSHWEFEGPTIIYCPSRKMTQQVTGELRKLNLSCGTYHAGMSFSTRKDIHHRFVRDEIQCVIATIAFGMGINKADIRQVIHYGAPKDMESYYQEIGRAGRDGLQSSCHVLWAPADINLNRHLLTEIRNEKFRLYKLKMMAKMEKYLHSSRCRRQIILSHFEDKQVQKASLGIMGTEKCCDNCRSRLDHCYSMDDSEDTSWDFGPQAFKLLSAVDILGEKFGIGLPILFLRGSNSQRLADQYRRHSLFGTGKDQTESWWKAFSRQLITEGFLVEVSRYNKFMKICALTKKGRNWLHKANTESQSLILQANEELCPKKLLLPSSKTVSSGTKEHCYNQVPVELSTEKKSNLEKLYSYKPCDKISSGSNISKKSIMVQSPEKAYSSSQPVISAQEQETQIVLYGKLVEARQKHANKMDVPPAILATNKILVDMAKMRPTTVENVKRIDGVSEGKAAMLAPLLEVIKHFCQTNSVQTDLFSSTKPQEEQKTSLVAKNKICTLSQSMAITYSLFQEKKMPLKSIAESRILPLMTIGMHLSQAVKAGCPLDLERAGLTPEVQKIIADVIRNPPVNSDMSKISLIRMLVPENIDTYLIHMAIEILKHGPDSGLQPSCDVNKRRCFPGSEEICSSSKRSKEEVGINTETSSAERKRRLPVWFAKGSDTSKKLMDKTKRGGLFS
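WRN at 20 nM final preincubated with compound 15 min at room temperature; reaction started with 100 nM fluorophore/quencher forked duplex oligonucleotide and 2 mM ATP final. Unwinding followed kinetically by red fluorescence (ex 525, em 598 nm).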
APE1 inh: inhibitors of human APE1 endonuclease. 350,000 tested, 0.35% active. Potency, µM (titrated, usually from 65.8 µM), usual class: inhibitors. recombinant APE1, TAMRA/BHQ-2 abasic DNA cleavage fluorescence. P27695; further: nearly all actives have a fitted effect of over 55% in size
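Step 1: APE1 (0.75 nM) with compound, 15 min RT. Step 2: add 50 nM fluorophore/quencher THF duplex. Step 3: three fluorescence reads 60 s apart (525/598 nm); read 3 minus read 1 = reaction progress.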
BLM helicase inh: blocks DNA unwinding by human BLM helicase; 350,000 tested, 0.2% active; Potency, µM (doses to about 56.1 µM), hits mostly inhibitors; recombinant BLM DNA unwinding, fluorescence dequenching; further: nearly all actives have a fitted effect of over 35% in size
L3MBTL1 block: blocks human L3MBTL1; Q9Y468; AlphaScreen L3MBTL1–H3K9me1 peptide binding; Potency, µM (top dose mostly 57.1 µM), most hits filed as inhibitors; 230,000 tested, 0.66% active; further: nearly all actives have a fitted effect of over 60% in size
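Displacement of a biotinylated histone H3(1-15) peptide monomethylated at Lys9 (75 nM) from L3MBTL1 (50 nM) was measured by AlphaScreen after a 30 min room-temperature compound incubation; cefsulodin titration served as intraplate control.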
RECQ1 inh: RECQ1 (human) helicase inhibition. P46063. 240,000 tested, 0.54% active. Potency, µM (highest dose often 57.3 µM), actives largely listed as inhibitors. RECQ1 DNA unwinding, red fluorescence kinetic read; further: nearly all actives have a fitted effect of over 30% in size
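50 nM RECQ1T1 preincubated 15 min with compound in Tris pH 8.0 buffer with MgCl2, DTT, Tween-20 and 2.5 ug/ml poly(dI-dC); started with 200 nM TAMRA/BHQ-2 forked duplex and 2 mM ATP. Unwinding read as fluorescence (525/598 nm), two reads 2 h apart.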
Each line names hits and unclear results; the compound was inactive in the other large screens. An excerpt weighted towards active compounds, which were near 0.92% of everything screened. The call rests on the fitted dose curve; in most records, active means well fitted curve in the direction sought with a large enough effect; inconclusive means small, poorly fitted or top-dose-only effect, or another doubt; inactive means no such curve, though single readings can be large; an effect the other way counts as inactive or inconclusive.

N#Cc1c(-c2cccs2)nc(SCc2ccc(Cl)cc2)[nH]c1=O	WRN inhibitor inconclusive, BLM helicase inh 28.2µM, L3MBTL1 block inconclusive
Cc1cnc(CNc2ccnc(-c3cccc(NS(C)(=O)=O)c3)n2)cn1	none (no result: WRN inhibitor, L3MBTL1 block)
Cc1ccc(S(=O)(=O)/N=C2/C=C(Sc3ncn[nH]3)C(=O)c3ccccc32)c(C)c1	BLM helicase inh 28.2µM, L3MBTL1 block inconclusive (no result: WRN inhibitor)
CCN1/C(=C/C(C)=C/c2sc3ccccc3[n+]2CC)Sc2ccccc21	WRN inhibitor 17.8µM, BLM helicase inh inconclusive, RECQ1 inh 12.6µM (no result: L3MBTL1 block)
O=S(=O)(Nc1c(O)ccc2ccccc12)c1cccc2ccccc12	WRN inhibitor 22.4µM (no result: APE1 inh, BLM helicase inh, L3MBTL1 block, RECQ1 inh)
COC(=O)c1c(NC(=O)CCCOc2cccc(C)c2)sc2c1CCC2	none (no result: WRN inhibitor, APE1 inh, L3MBTL1 block, RECQ1 inh)
Cc1cccc(NC(=O)CNC(=O)c2cccc(-n3cccc3)c2)c1C	WRN inhibitor inconclusive, APE1 inh 1.89µM, L3MBTL1 block 3.55µM (no result: BLM helicase inh, RECQ1 inh)
CCN(CC)c1ccc(/C=C/c2cccc[n+]2C)c(OC)c1	WRN inhibitor 79.4µM (no result: RECQ1 inh)
CCN1/C(=C\C(=S)Nc2ccccc2)Sc2ccccc21	none
Cc1cc(Cn2cnc3c(cnn3C(C)(C)C)c2=O)ccc1F	none (no result: WRN inhibitor, BLM helicase inh, L3MBTL1 block, RECQ1 inh)
Cn1c(SCc2ccccc2)nccc1=O	none (no result: APE1 inh, BLM helicase inh, L3MBTL1 block, RECQ1 inh)
COc1ccc(NC(=O)CN(C)C(=O)c2cccc(-n3cccc3)c2)cc1	WRN inhibitor 44.7µM, APE1 inh 2.38µM, L3MBTL1 block 10µM (no result: BLM helicase inh, RECQ1 inh)
Cc1ccc(-n2c(Cl)c(Cl)nc(Cl)c2=O)cc1	WRN inhibitor 22.4µM
O=C(O)c1cccc(O)c1O	none (no result: APE1 inh, BLM helicase inh, L3MBTL1 block, RECQ1 inh)
Cc1cccc(C)c1NC(=O)CN(C)C(=O)c1cccc(-n2cccc2)c1	WRN inhibitor 70.8µM, APE1 inh inconclusive, L3MBTL1 block 28.2µM (no result: BLM helicase inh, RECQ1 inh)
CCCc1cc(=O)oc2cc(OCC(=O)Nc3cc(C)on3)ccc12	none
COc1nc(Cl)cn(-c2ccc(C)cc2)c1=O	none
Cc1nnc(SCC(=O)Nc2nc(-c3ccccc3)cs2)n1N	none
Cc1cc(NS(=O)(=O)c2ccc(NC(=O)c3cc(-c4cccnc4)nc4ccc(Cl)cc34)cc2)no1	none
c1ccc(C(OC2CCCN(CCc3ccc4c(c3)OCO4)C2)c2ccccc2)cc1 (stereo unspecified)	none (no result: WRN inhibitor, APE1 inh, L3MBTL1 block)
Cn1c2cc(B(O)O)sc2c2cnn(Cc3c(F)cccc3F)c(=O)c21	APE1 inh 21.2µM (no result: WRN inhibitor, BLM helicase inh, RECQ1 inh)
CC(=O)Nc1ccc(C2NC(C(=O)O)CCC2C)cc1 (stereo unspecified)	none (no result: WRN inhibitor, L3MBTL1 block)
O=C(N/N=C/c1cc(Br)c(Br)o1)c1ccc2c(c1)OCCO2	WRN inhibitor inconclusive, APE1 inh 31.6µM, L3MBTL1 block inconclusive, RECQ1 inh inconclusive
Cn1c2cc(B(O)O)sc2c2cnn(Cc3ccc(F)cc3F)c(=O)c21	APE1 inh 13.4µM (no result: WRN inhibitor, BLM helicase inh, RECQ1 inh)
Cc1c(CCNC(=O)c2c(F)cccc2F)sc2nc(-c3ccc(F)cc3)nn12	none (no result: WRN inhibitor, APE1 inh, L3MBTL1 block, RECQ1 inh)
Cc1ccc(S(=O)(=O)NN=Cc2c(O)ccc3ccccc23)cc1	none (no result: APE1 inh, BLM helicase inh, L3MBTL1 block, RECQ1 inh)
O=c1[nH]sc2ccccc12	WRN inhibitor 31.6µM
CN1/C(=C\C=N\O)C(C)(C)c2ccccc21	none
CCOC(=O)c1c(C)n(-c2ccccc2)c2ccc(OC(=O)c3ccccc3NC(=O)C(C)(C)C)cc12	none (no result: WRN inhibitor, APE1 inh, L3MBTL1 block, RECQ1 inh)
COC1=C(Nc2ccccc2OC)C(=O)c2ccccc2C1=O	L3MBTL1 block 20µM
Cc1ccc(C2(C)NC(=O)N(CC(=O)Nc3ccccc3N3CCCC3)C2=O)cc1 (stereo unspecified)	L3MBTL1 block 2.82µM (no result: BLM helicase inh, RECQ1 inh)
Oc1cccc(O)c1O	APE1 inh 1.26µM, RECQ1 inh 6.31µM (no result: WRN inhibitor, L3MBTL1 block)
CC(C)c1ccc(S(=O)(=O)/N=C2/C=C(Sc3ncn[nH]3)C(=O)c3ccccc32)cc1	WRN inhibitor 31.6µM, BLM helicase inh 10µM, L3MBTL1 block inconclusive
Cc1ccn2c(Nc3ccc4c(c3)OCO4)c(-c3ccccn3)nc2c1	L3MBTL1 block 8.91µM
Cc1ccc(S(=O)(=O)Nc2c(O)ccc3ccccc23)cc1	WRN inhibitor 39.8µM (no result: APE1 inh, BLM helicase inh, L3MBTL1 block, RECQ1 inh)
COc1ccc(C2=Nn3c(nnc3-c3ccc(OC)cc3OC)SC2)c(OC)c1	none (no result: WRN inhibitor, L3MBTL1 block)
Cc1oc2cc(O)ccc2c(=O)c1Oc1ccccc1	WRN inhibitor 70.8µM
O=c1cnc2cnc(N3CCNCC3)nc2n1Cc1ccc(F)cc1	none (no result: WRN inhibitor, L3MBTL1 block)
CC1CC1c1ccc(/C=C(\C#N)C(=O)Nc2cc(Cl)ccc2Cl)o1 (stereo unspecified)	none
O=C(Nc1cccc(S(=O)(=O)N2CCOCC2)c1)C1CCCCN1S(=O)(=O)c1ccccc1 (stereo unspecified)	none (no result: BLM helicase inh, RECQ1 inh)
COc1ccc(/C=C/c2cccc[n+]2C)c(O)c1	none (no result: RECQ1 inh)
